# High-throughput results (PubChem)
# Rows were chosen to be rich in hits. Some 6% of all compounds tested hit in one or more screens of this group.
# Tau fluor cs = counter-screen for tau fibril formation inhibitors; tau K18 P301L Alexa594 fluorescence, heparin fibrillization; Potency, µM (top dose mostly 57.7 µM), inactives show at the top dose activity change, negative = decrease; 280,000 tested, 0.93% active; also: nearly all actives have a fitted effect of over 55% in size
#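 Human K18 P301L tau (15 uM unlabeled plus 0.24 uM Alexa 594-labeled, final) in 100 mM sodium acetate pH 7 was mixed with compound and 20 uM heparin and incubated 6 hr at 37 C.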
# PLK1 PBD inh = blocks phosphopeptide binding to human PLK1 polo-box domain | Potency, µM, without a hit: max response, negative = inhibition, actives largely listed as inhibitors | 360,000 tested, 2.8% active | P53350 | Plk1 PBD binding of FITC phosphopeptide, fluorescence polarization | AID 720504; also: series mostly up to about 57 µM; nearly all actives have a fitted effect of over 65% in size
# Target sequence (P53350 whole entry, looked up, the tested form may be a part): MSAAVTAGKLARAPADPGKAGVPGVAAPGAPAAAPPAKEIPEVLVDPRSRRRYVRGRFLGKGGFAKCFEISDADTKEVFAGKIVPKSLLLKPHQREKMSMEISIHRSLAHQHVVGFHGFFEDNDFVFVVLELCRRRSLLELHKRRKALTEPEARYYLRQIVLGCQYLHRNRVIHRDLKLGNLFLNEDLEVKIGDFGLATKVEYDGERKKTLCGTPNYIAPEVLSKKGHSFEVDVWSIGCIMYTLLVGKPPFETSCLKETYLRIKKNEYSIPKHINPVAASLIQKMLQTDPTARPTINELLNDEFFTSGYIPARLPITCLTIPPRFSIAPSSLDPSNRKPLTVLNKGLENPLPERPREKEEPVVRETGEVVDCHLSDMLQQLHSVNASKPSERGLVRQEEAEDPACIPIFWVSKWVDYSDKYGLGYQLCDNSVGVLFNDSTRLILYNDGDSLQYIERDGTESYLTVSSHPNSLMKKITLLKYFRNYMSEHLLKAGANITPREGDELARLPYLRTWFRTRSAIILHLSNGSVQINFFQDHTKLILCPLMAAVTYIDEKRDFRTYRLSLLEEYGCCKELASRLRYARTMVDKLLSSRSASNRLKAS
# Sfp inh = blocks B. subtilis Sfp PPTase activity | Potency, µM, without a hit: largest response in the series, negative = inhibition, actives largely listed as inhibitors | Biochemical Sfp PPTase activity, qHTS | Q9F4F7 | AID 1490 | 310,000 tested, 3.5% active;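 also: the enzyme is Sfp with the accession as filed and its product quenches rhodamine fluorescence; 0% = enzyme reaction without inhibitor and -100% = no enzyme wells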
#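 With Hepes-Na pH 7.6 buffer containing 10 mM MgCl2, Sfp (15 nM) modified BHQ-2-YbbR (12.5 uM) using rhodamine-CoA (5 uM). Two reads 30 minutes apart at 525/598 nm yielded each well's rate.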
# VDR inh = inhibitors of human vitamin D receptor | P11473 | VDR-SRC2-3 peptide fluorescence polarization, 2 h | Potency, µM, inactives show max response, negative = inhibition, actives largely listed as inhibitors | 400,000 tested, 0.93% active
#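 Reagent solutions, kept cold and dark, are dispensed first; compounds are then pinned in at 23 nl, plates briefly spun, and incubated 2 h at ambient temperature. Inhibition of VDR–SRC2-3 peptide binding is read by fluorescence polarization.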
# Tau ThT inhib = inhibitors of human tau fibril formation, thioflavin T binding | 270,000 tested, 2.1% active | Potency, µM (highest dose often 57.4 µM), without a hit: at the top dose activity, negative = inhibition, usual class: inhibitors | recombinant tau K18 P301L (four-repeat tau fragment), heparin-induced fibrillization, ThT fluorescence | P10636 | AID 1460; also: nearly all actives have a fitted effect of over 55% in size
#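 Aggregation was driven by heparin (20 uM final) acting on recombinant tau […] bearing P301L in 100 mM sodium acetate pH 7; fibrils were detected with Thioflavin T.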
# Tau FP inhib = tau fibrillization inhibition (FP). P10636. K18 P301L tau heparin fibrillization, Alexa594 FP, 6 h. Potency, µM (titrated, usually from 57.7 µM), inactives show at the top dose activity, negative = inhibition, usual class: inhibitors. 280,000 tested, 0.39% active. AID 1468; also: nearly all actives have a fitted effect of over 55% in size
#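 Compound effects on tau fibrillization are measured by Alexa 594 fluorescence polarization (ex 555, em 632 nm). K18 P301L tau is used at 15 uM with 0.24 uM labeled tracer, and 20 uM heparin induces aggregation over 6 hr at 37 C.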
# Active calls of the source: *; u = inconclusive; x = no result shown; [ ] = remark or other dose. Calls follow the shape of the dose curve; as a rule, active = well fitted curve in the direction sought with a large enough effect; inconclusive = small, poorly fitted or top-dose-only effect, or another doubt; inactive = no such curve, though single readings can be large; an effect the other way counts as inactive or inconclusive. Unless noted, % is scaled to controls: 0 for no effect and ±100 for the full control effect; potency is read from the fitted curve at half-maximal effect.
SMILES,Tau fluor cs,PLK1 PBD inh,Sfp inh,VDR inh,Tau ThT inhib,Tau FP inhib
N#Cc1c(-c2ccncc2)c2c([nH]c1=O)-c1ccccc1OC2,3%,x,24%,x,23%,-2%
CC(=O)OCCn1c2nc(=O)[nH]c(=O)c-2nc2cc(C)c(C)cc21,-8%,0.84µM*,7%,-18%,u,-12%
CSc1ccccc1N=Cc1nc(-c2ccccc2)oc1O,u,-1%,-26%,17%,20µM*,-11%
C=C(C)C(=O)Nc1cccc(C2=NOC3(C2)C[C@@H](C(N)=O)N(C(=O)c2ccc(Cl)cc2)C3)c1 (stereo not given in full),17%,24µM*,5%,-7%,11%,-5%
Cc1cccc(OC(=O)c2cc(-c3ccc4c(c3)OCCO4)on2)c1C,-24%,x,x,15%,-15%,-9%
Cc1cc(CN(C)C(=O)CC2C(=O)NCCN2Cc2c(F)cccc2Cl)n[nH]1 (stereo not given),5%,-3%,50µM*,13%,-6%,-5%
O=C(CCS(=O)(=O)c1cc(Br)cc2c1N(C(=O)C1CC1)CC2)N1CCN(c2cccc(C(F)(F)F)c2)CC1,-24%,x,x,5%,u,12%
Cc1ccc(CC(=O)NCCCc2ccccc2)cc1,-12%,-9%,-1%,12%,-11%,7%
CCOc1ccc(N2C(=O)/C(=C\c3ccc(O)c(OC)c3)S(=O)(=O)C2c2cccc([N+](=O)[O-])c2)cc1 (stereo not given),32µM*[quencher],-28%,4%,-17%,u,8%
Cc1cc(C(=O)O)ccc1-c1ccc(/C=C2\NC(=O)N(Cc3ccccc3Cl)C2=O)o1,7%,17µM*,13µM*,u,10%,4%
S=C(Nc1ccc(Cl)c(Cl)c1)N1CCN(c2ccccn2)CC1,x,-16%,0%,-7%,x,x
O=C(COC(=O)c1ccc2c(c1[N+](=O)[O-])C(=O)c1ccccc1C2=O)NC1CC1,u,-1%,8%,-18%,10µM*,-5%
CC(C)C(=O)NNc1nc2ccccc2s1,-4%,-5%,19%,4%,-10%,6%
NCCNc1cccc2ccccc12,x,x,71µM*,50µM*,x,x
Nc1n[nH]c(=S)n1-c1ccc(Cl)cc1,-20%,12µM*,16µM*,u,u,u
Cc1nc2c(nc1C)C(=O)c1ccccc1C2=O,x,-2%,x,5%,x,x
COc1ccc(C(=O)NNC(=S)NC(=O)/C=C/c2cccs2)cc1,9%[2.34 µM],-21%,1%,17%,-5%,4%
NC(=S)Cc1nc(-c2ccc(Cl)cc2)cs1,u,u,u,-19%,16µM*,u
C=CCNC(=O)c1ccc(C2SCC(=O)N2Cc2ccco2)cc1 (stereo not given),-13%,-18%,u,1%,-19%,-8%
N#Cc1ccccc1NC(=O)COC(=O)CCc1ccccc1,x,-4%,8%,-15%,x,x
CCc1ccc(CN(C)C(=O)c2ccc3c(c2)OCCO3)cc1,x,3%,7%,-10%,x,x
O=C(CSc1ncccc1-c1nc2ccccc2[nH]1)NCc1ccco1,-21%,19µM*,40µM*,u,u,u
CCCN1CCN(C(=O)c2oc3ccccc3c2NC(=O)COc2ccc(OC)cc2)CC1,x,-6%,-1%,20µM*,x,x
COc1ccc(NC(=S)NNC(=O)CNc2ccc(Cl)cc2)cc1,-6%,27µM*,79µM*,-16%,-17%,u
CC(C)NC(=O)C1(C)CN(S(C)(=O)=O)CC(=O)N1CCc1ccc(O)cc1 (stereo not given),x,4%,x,x,x,x
